HTT cytoprotect = protects HTT-Q103 PC12 cells, measured by ATP; PC12 HTT-Q103 induced, cytoprotection, ATP luminescence, 40 h; Potency, µM (top dose mostly 56.4 µM), without a hit: cytoprotection (ATP increase), most hits filed as activators; actives 0.14% (n = 230,000); note: % of control where 0% means no effect; nearly all actives have a fitted effect of over 45% in size
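PC12 cells stably carrying ecdysone-inducible Htt exon 1 (Q103)–GFP were induced with 100 nM tebufenozide (final) alongside library compounds in a dose series. Cytoprotection was scored as retained ATP by ATPlite luminescence.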
S2 tox = viability counter-screen for ATXN expression inhibitors; S2 cells (HEK-293 line with an ATXN2-luciferase reporter) viability, CellTiter-Fluor protease fluorescence, 24 h; Potency, µM (doses to about 56.7 µM), usual class: cytotoxic; actives 0.49% (n = 400,000); AID 651635; note: nearly all actives have a fitted effect of over 40% in size
HTT aggregate = inhibitors of mutant huntingtin aggregate formation in PC12 cells | actives 1.1% (n = 220,000) | AID 1688 | Potency, µM (top dose mostly 46.1 µM), without a hit: at the top dose activity change, negative = inhibition, hits mostly inhibitors | PC12 HttQ103-GFP aggregates, Acumen cytometry, 40 h; note: % is set by controls: 0 for no effect and ±100 for the full control effect; nearly all actives have a fitted effect of over 60% in size
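PC12 cells stably carrying ecdysone-inducible HTT exon 1 Q103–GFP were induced with tebufenozide (100 nM final) and treated with library compounds in titration. GFP aggregates in lysates were counted by laser scanning cytometry.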
HepG2 tox = kills HepG2 cells in TGF-b inhibitor counter-screen | HepG2 CAGA-GFP viability, ATP luminescence, 18 h | Potency, µM (top dose mostly 46.1 µM), for inactives: at the highest dose activity change, negative = cytotoxicity, actives largely listed as cytotoxic | actives 0.76% (n = 410,000)
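HepG2 CAGA-GFP cells (1000/well, DMEM with 1% FBS) received compound, then TGF-beta at 500 pg/mL final, and were incubated 18 hours at 37 degrees C. Viability was read by CellTiter-Glo luminescence. Media-only wells were set as complete cell-killing and DMSO as no toxicity.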
ATXN2 expr inh = reduces ATXN2 reporter expression in HEK-293 cells; HEK-293 ATXN2-luciferase reporter, luminescence, 24 h; actives 0.72% (n = 360,000); Potency, µM (series often up to 57 µM), without a hit: at the top dose activity change, negative = inhibition, most hits filed as inhibitors; note: % is set by controls: 0 for no effect and ±100 for the full control effect; nearly all actives have a fitted effect of over 55% in size
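qHTS (up to 57 uM final) was run with 24 h compound exposure of reporter cells at 37 °C. Each well was multiplexed: SteadyGlo luminescence measured ATXN2-luciferase expression after a fluorogenic Gly-Phe-AFC viability readout (25 uM final).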
TGFb SMAD3 inh = inhibitors of TGF-b signaling; HepG2 CAGA-GFP TGF-b/SMAD3 reporter, GFP fluorescence, 18 h; TGF-beta stimulated, 500 pg/mL final; Potency, µM (doses to about 46.1 µM), for the others: at the highest dose activity, negative = inhibition, most hits filed as inhibitors; actives 1.2% (n = 410,000); AID 588855; note: % is set by controls: 0 for no effect and ±100 for the full control effect; nearly all actives have a fitted effect of over 65% in size
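GFP signal (ex488/em500-530) from TGF-beta-stimulated HEPG2 CAGA-GFP cells, 500 pg/mL final, 18 h at 37 degrees C in DMEM plus 1% FBS, normalized to unstimulated and DMSO-stimulated controls.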
Active calls of the source: *; i = inactive; ? = inconclusive; nt = no result shown; ! = repeats disagree; [ ] = another dose, or the depositor's remark. Sampled rows, rich in hits. Any-hit rate of the full collection: about 2.8%. Calls come from the whole dose curve; as a rule, active = well fitted curve in the direction sought with a large enough effect; inconclusive = small, poorly fitted or top-dose-only effect, or another doubt; inactive = no such curve, though single readings can be large; an effect the other way counts as inactive or inconclusive. Potency is the fitted concentration of half-maximal effect.

SMILES	HTT cytoprotect	S2 tox	HTT aggregate	HepG2 tox	ATXN2 expr inh	TGFb SMAD3 inh
COc1cccc(-n2c(SC)nnc2C2CCN(Cc3nc4ccccc4s3)CC2)c1	nt	i	nt	nt	nt	nt
CCN1C(=O)S/C(=C/c2ccc(Sc3nc4ccccc4[nH]3)o2)C1=O	15%[10 µM]	?	-22%	-45%	?	13µM*
O=C(/C=C/c1ccc(F)cc1)NCC1Cc2cccc(-c3ncccn3)c2O1 (stereo not drawn)	nt	i	nt	nt	nt	nt
Cc1ccc(NC(=O)C2(c3ccc4c(c3)OC(F)(F)O4)CC2)nc1-c1cccc(C(=O)O)c1	nt	nt	nt	nt	0.086µM*	nt
CCCCCOc1ccccc1/C(=C\SC)n1ccnc1	nt	i	nt	nt	-13%	nt
N#C/C(=N\Nc1ccc(S(=O)(=O)N2CCc3ccccc32)cc1)C(N)=S	nt	i	?	-62%	-27%[11.3 µM]	11µM*
COc1cc(=O)n2c(c1C(=O)NC(C)c1ccco1)CCN(C(=O)c1ccc(F)cc1Cl)CC2 (stereo not drawn)	nt	i	nt	nt	nt	nt
CCCCn1cnc2c(=O)[nH]c(N)nc21	nt	nt	nt	-3%	nt	3%
O=C1/C(=C/c2cccnc2)CCC/C1=C\c1cccnc1	nt	11µM*	?	-99%	18µM*	4µM*
CC1(C)CCC(NC(=O)[C@H](N)CCC(=O)O)CC1	-8%[1.9 µM]	nt	nt	nt	nt	nt
COc1cc(=O)n2c(c1C(=O)N(C)Cc1ccsc1)CCN(Cc1cnn(C)c1C)CC2	nt	i	nt	nt	nt	nt
CCCCCCCCCn1ccc(=N)cc1	-34%[10 µM]	i	-32%[9.22 µM]	-3%	2.1µM*	?
Cc1cc(NC(=O)NC(=O)c2ccccc2NC(=O)CN)ccc1Oc1ncc(Br)cn1	nt	?	nt	-25%	-16%	?
CCC1CN(C(=O)N2CCC(C(=O)NCc3cccc(OC)c3OC)CC2)c2cc(C)ccc2O1 (stereo not drawn)	nt	i	nt	-18%	-7%	11µM*!
Cc1ccc(NS(=O)(=O)c2cccc3cccnc23)c(Br)c1	nt	i	nt	-2%	3%	20%
Cc1cc(-n2c(C)cc(C(=O)COc3ccc4ccc(=O)oc4c3)c2C)no1	-20%	i	2%	2%	-9%	8%
COc1ccccc1-n1cc(C(=O)NCCN2Cc3ccccc3OC(c3ccsc3)C2)cn1 (stereo not drawn)	nt	i	nt	nt	nt	nt
O=C(Cn1nnc(-c2ccc(CN3CCOCC3)cc2)n1)Nc1nc(-c2ccccc2)cs1	-8%[10 µM]	i	?	-44%	-10%	13µM*
CC(C)(C)C1CCC(CN2C(Nc3ccccc3)=NC[C@@H]2Cc2ccccc2)CC1 (stereo partly drawn)	nt	nt	nt	13µM*	?	?
CCC(=O)NC(c1cccs1)c1cc(Cl)c2ccccc2c1O (stereo not drawn)	nt	i	nt	1%	-30%	?
CCOc1cc(CNCCCN2CCOCC2)cc(Br)c1OCC(=O)Nc1cccc(C(F)(F)F)c1	-14%	nt	14%	18µM*	22µM*	?
Cc1ccc(S(=O)(=O)C(CNC(=O)c2ccc(C(F)(F)F)cc2)c2ccco2)cc1 (stereo not drawn)	nt	nt	nt	-24%	nt	?
CCNC(=O)c1c(NC(=O)c2nc(S(=O)(=O)CC)ncc2Cl)sc2c1CCCC2	nt	nt	nt	4µM*	nt	1.4µM*
COc1ccc(C(=O)Nc2ccc3ncccc3c2)cc1	nt	i	nt	-13%	20µM*	-9%
COCCNS(=O)(=O)c1ccc(OCC(=O)OC)c(Cl)c1	-31%[0.074 µM]	i	3.2µM*	-3%	-7%	?
SMILES	HTT cytoprotect	S2 tox	HTT aggregate	HepG2 tox	ATXN2 expr inh	TGFb SMAD3 inh
O=C(NCC1CCN(Cc2ccc(F)cc2)CC1)c1cc2ccc3cccnc3c2[nH]1	nt	nt	nt	18µM*	nt	16µM*
COc1ccc(C(C(=O)NC2CCCCC2)N(C(=O)CCl)c2ccc(Cl)cc2)cc1 (stereo not drawn)	0%[10 µM]	3.2µM*	?	-63%	3.5µM*	-28%
Cc1ccc(Nc2nc(N3CCOCC3)c3ccccc3n2)cc1	9%[4.97 µM]	i	?	-40%	-9%	?
OCCN1CCN(c2ncnc3ccc(Br)cc23)CC1	13%	i	4.5µM*	1%	42%	6%
C=CC1=C(C(=O)O)N2C(=O)[C@@H](NC(=O)C(=NO)c3csc(N)n3)[C@H]2SC1	nt	nt	nt	nt	6%	nt
Cc1c(C(=O)NCCCN2CCCC2=O)cnn1-c1ncc2c(n1)-c1ccccc1CC2	nt	i	nt	nt	nt	nt
C/C(=C(\CCO)SS/C(CCO)=C(\C)N(C=O)Cc1cnc(C)nc1N)N(C=O)Cc1cnc(C)nc1N	nt	i	nt	nt	17%	nt
N/C(=N\O)c1cn([C@@H]2O[C@@H](CO)[C@H](O)[C@@H]2O)c2ncnc(NO)c12	-85%[10 µM]	nt	nt	nt	nt	nt
CCOC(=O)c1sc(NC(=O)c2sccc2C)cc1C	-80%	i	3%	14µM*	90%	2%
COc1ccc(-n2c(-c3ccc(Cl)cc3)c[n+]3c2CCc2ccccc2-3)cc1	-68%	i	13µM*	-20%	?	-17%
Cc1ccc2nc(N(CCCN(C)C)C(=O)c3ccc(Br)s3)sc2c1	-58%	22µM*!	?	13µM*!	?	?
CC(C)n1cnc2c(NCc3ccccc3)cc(N[C@H](C)CO)cc21	nt	0.89µM*	nt	0.63µM*	1.1µM*	?
CCOc1ccc2nc(NC3=NC(c4ccc(OC)cc4)CC(=O)N3)nc(C)c2c1 (stereo not drawn)	-33%	8.9µM*	?	-101%	8.9µM*	?
O=c1c2cc(Br)ccc2nc(-c2ccc([N+](=O)[O-])cc2)n1O	-108%	i	11µM*	-21%	-36%	?
COc1ccc(/C=N/Nc2nnc(-c3ncc[nH]3)c3ccccc23)cc1	-42%	i	?	20%	45%	0%
COc1ccc(CCCNC(=O)C2Cc3c(-c4ccccc4)ccnc3O2)cc1 (stereo not drawn)	nt	18µM*	nt	-32%	?	?
CCOC(=O)c1c(NC(=O)c2ccccc2Cl)sc2c1CCCC2	nt	i	nt	-35%	7%	107%
Cc1ccccc1NC(=O)C(=Cc1ccc(C(=O)O)cc1)C(=O)Nc1ccccc1C	40%[10 µM]	?	6.3µM*	-36%	11µM*	?
CC(=O)NC(=S)Nc1ccc([N+](=O)[O-])cc1C	11µM*	i	?	-23%	-11%	-14%
CC(C)C[C@@H](CN1CCC[C@@H]1CN1C(=S)NC[C@@H]1Cc1ccccc1)N1C[C@H](Cc2ccc(O)cc2)N(CC2CCCCC2)C1=S	nt	?	nt	-17%	-7%	?
O=C(C1CC1)N1CC[C@@H](Cn2c(-c3ccc(-c4ccc5occc5c4)cc3)nc3cnccc32)C1	nt	nt	nt	nt	-19%	nt

Screening data from PubChem.
